# This is part of a sample that, as a whole, favours compounds with a hit. Of some 83,000 tested, about 20% had one in any assay.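 Single-dose data. Exposure time 48 hours. Values below 10 considered active.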 A number with no mark means an inactive call. Activity calls are given as the source filed them.
# Legend:
# Experiment in all cases: NCI-60 one-dose screen, 48 h (100 = growth as untreated, 0 = no growth, -100 = all killed)
# [1] = test system: HT29 colon; details: 10 µM unless noted
# [2] = test system: SNB-75 CNS; details: 10 µM unless noted
# [3] = test system: SNB-19 CNS; details: 10 µM unless noted
# [4] = test system: U251 CNS; details: 10 µM unless noted
# [5] = test system: SK-MEL-5 melanoma; details: 10 µM unless noted
# [6] = test system: UACC-62 melanoma; details: 10 µM unless noted
# [7] = test system: LOX IMVI melanoma; details: 10 µM unless noted
# [8] = test system: SK-MEL-28 melanoma; details: 10 µM
# [9] = test system: SK-MEL-2 melanoma; details: 10 µM unless noted
# [10] = test system: PC-3 prostate; details: 10 µM unless noted
SMILES,growth [1],growth [2],growth [3],growth [4],growth [5],growth [6],growth [7],growth [8],growth [9],growth [10] [%]
O=C(Nc1ccc(N2CCNCC2)cc1)c1[nH]ncc1Nc1cc(Oc2ccccc2)ncn1,-59.7% (active),49.1%,45.9%,24.4%,22.8%,-5.09% (active),-81% (active),46.9%,72.3%,–
COc1cccc(C(=O)Cn2cc(/C=C(\C#N)S(=O)(=O)c3ccccc3)c3ccccc32)c1,111%,92.6%,95.4%,103%,92.4%,87.5%,94.8%,112%,85.9%,–
O=c1c2cccc(F)c2sc2c(N3CCNCC3)nc3ccccc3c12,-45.4% (active),35.3%,46.5%,10.3%,56.2%,54%,19.9%,69.1%,95%,–
CC/C(=C(\CC)c1ccc(OCC[N+](C)(C)C)cc1)c1ccc(OC)cc1,39.5%,31.2%,27.1%,21.6%,44.1%,42.2%,73.2%,76.7%,98.8%,–
COC(=O)/C(CCC=C(C)C)=C1\[C@@H](OC(C)=O)C[C@@]2(C)[C@H]1C[C@@H](O)[C@H]1[C@@]3(C)CC[C@H](NCCCNCCCCNCCCN)[C@@H](C)[C@@H]3CC[C@@]12C,31.1%,93.4%,61.8%,71.5%,12.6%,31.9%,52.9%,19.9%,98.1%,–
O=C(Nc1ccc(Cl)cc1F)c1cc(F)ccc1O,10.3%,-12.4% (active),22.8%,-4.4% (active),-84.4% (active),-7.35% (active),9.69% (active),7.52% (active),-29.8% (active),–
COc1ccccc1N1CCN(C(CNS(=O)(=O)c2ccc(Cl)cc2)c2cccnc2)CC1 (centres undefined),45.3%,91.4%,107%,61.7%,90.2%,100%,–,85.2%,120%,–
COc1cc(/C=C/C(=O)c2ccc(Nc3nc(NCCO)nc(N4CCOCC4)n3)cc2)cc(OC)c1OC,5.79% (active),10.4%,30.5%,14.6%,10.5%,-31.7% (active),11.1%,48.4%,50.6%,–
O=C(/C=C/c1ccccn1)c1ccc(OCc2nnc(-c3ccc(Cl)cc3)o2)cc1,-62.5% (active),50.8%,52.3%,–,–,49.3%,-92.1% (active),53.8%,–,58.9
COc1ccc(CCN2C(=O)/C(=C/c3ccc(C4Oc5ccccc5C5CC(c6cccc(OC)c6)=NN54)cc3)SC2=S)cc1 (centres undefined),104%,90.5%,99.1%,101%,99%,102%,96.4%,101%,99.8%,–
CCN1C(=O)N(CC)C2Nn3c(s/c(=C\c4ccccc4F)c3=O)=NC21 (centres undefined),17.4%,55.1%,45.5%,26.1%,33.9%,36.7%,44.3%,54.2%,52.8%,–
COc1ccc(Br)c(/C=C2\SC(=Nc3ccc(O)cc3)NC2=O)c1,113%,72.2%,85.5%,86.6%,90.3%,89.5%,91.2%,101%,96.2%,–
COc1ccc(CCN2C(=O)CCSC2=S)cc1OC,107%,84.7%,103%,97.2%,94.6%,94.6%,91.1%,98.2%,102%,–
COc1ccc(C2=Nn3c(NN)nnc3SC2)cc1,83.8%,92.4%,104%,99.7%,91.5%,104%,99.9%,110%,94.4%,–
O=C(CN1C(=O)/C(=C\c2ccc(Cl)cc2)SC1=S)Nc1ncc(Cc2ccc(Cl)cc2)s1,110%,88.6%,102%,100%,95.7%,99.9%,92.9%,–,105%,–
COc1c2ccoc2c(/C=C/C=O)c2oc(-c3ccccc3)cc(=O)c12,87.1%,95.2%,87.1%,16.3%,48.6%,83%,-41% (active),102%,78.2%,–
CC1=CCC(OC(=O)C(C)(C)CCC(O)(C(=O)OC2(C(C)C)CCC3(C)OC3C2)C(C)C)(C(C)C)CC1 (centres undefined),-70.2% (active),-98% (active),-97.2% (active),-98.8% (active),-97.2% (active),-94.2% (active),-90.5% (active),-96.9% (active),-91.6% (active),–
COc1ccc(CSc2nnc(SCC(=O)Nc3ccc(Cl)cc3)s2)cc1,98.5%,93.2%,90.9%,–,–,18.2%,46.8%,87.2%,124%,58.6
Nc1ncnc(N)c1NC(=O)c1ccc(OCc2ccccc2)cc1,96.3%,110%,103%,102%,102%,99%,110%,117%,93.1%,–
O=C(COc1cc(O)c2c(=O)cc(-c3ccccc3)oc2c1)Nc1ccccc1C(F)(F)F,70.6%,-4.06% (active),45.2%,4.09% (active),–,77.5%,52%,–,92%,–
COc1ccc(-c2nsc3c2NC(=O)CC3c2cccc(OC)c2)cc1 (centres undefined),8.58% (active),-17.5% (active),70.3%,37.8%,31.6%,41.5%,50.3%,45.3%,34.1%,–
CCCCCCn1c(=N)n(CC(O)COc2cccc(C)c2)c2ccccc21 (centres undefined),-46.2% (active),-92.1% (active),12.6%,-75.7% (active),-98.7% (active),-72.4% (active),-86.3% (active),-92.3% (active),-79.7% (active),–
COc1cccc(/C(C#N)=C/c2nc3c(N4CCOCC4)nc(Cl)nc3n2C)c1,-49.8% (active),-17.2% (active),55.6%,-15.1% (active),4.5% (active),-62.3% (active),-88.2% (active),-77.5% (active),-29.7% (active),–
Cc1nc(Nc2ccccn2)sc1C(=O)/C=C/c1ccc(Cl)cc1,5.45% (active),11.9%,32.7%,14.8%,–,48.2%,15.8%,61.8%,31.6%,–
CC[C@]1(O)C[C@@H]2CN(CCc3c([nH]c4ccccc34)[C@@](C(=O)OC)(c3cc4c(cc3OC)N(C)[C@H]3[C@@](O)(C(=O)OC)[C@H](OC(=O)CCCBr)[C@]5(CC)C=CCN6CC[C@]43[C@@H]65)C2)C1,4.86% (active),13.2%,28.8%,13.5%,-42.8% (active),34.8%,8.02% (active),67.3%,13.6%,–
COc1ccc(C2=NN(/C=C3\SC(=O)NC3=Nc3ccc(F)cc3)C(c3ccc(F)cc3)C2)cc1 (centres undefined),98.8%,96.5%,95.1%,94.1%,92%,95.4%,97.6%,103%,102%,–
O=c1nc2sc3nc4ccccc4cc3cc-2s1,147%,116%,101%,115%,–,116%,111%,–,112%,–
COc1ccc(CCN2C(=O)CCSC2=S)cc1,18%,54.1%,84%,92.2%,94.1%,77.1%,8% (active),77.7%,85.4%,–
O=C(Nc1ccc(Cl)cc1)N1CCN(c2ccc3nncn3n2)CC1,-28.6% (active),-68.9% (active),80.3%,-74.7% (active),-98.4% (active),-88.3% (active),–,-95.5% (active),22%,–
C#CCn1cc(C=C2C(=O)NC(=O)NC2=O)c2cc(Cl)ccc21,116%,–,78.8%,82.1%,81.9%,65.3%,73.2%,106%,98.1%,92

# — PubChem BioAssay (NCI)
